# PubChem BioAssay AID602340 (Broad Institute, 2012)
# In all, about 330,000 compounds went through this assay and about 2,600 (0.79%) were called active. For the sample, actives were picked, then their nearest neighbours and some compounds at random. Unmarked numbers belong to inactive results.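 The calls were made as follows: active = mean ATP rescue above about 67%, or every replicate alone reaching that limit (limit read from the data, passing the limit was not always enough); inconclusive = no clear call, values can overlap the other calls; inactive = mean under the limit and some replicate under it.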
# Test: protection of differentiated C2C12 cells from simvastatin – single point, plate reader, primary screen (AID 602340);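 also: myotubes were challenged with 10 µM simvastatin during compound exposure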
# Details: C2C12 myotubes + simvastatin, ATP luminescence, 48 h; at 7.49 µM; stronger effect = higher value; scaled: DMSO 0, geranylgeraniol control 100
row,SMILES,rescue of ATP level
1,CC(C)CC#Cc1cnc2c(c1)C(=O)N([C@H](C)CO)C[C@H](C)[C@H](CN(C)CC1CCOCC1)O2,17.7%
2,O=S1(=O)CCN2C(=N1)SC1=C2CCN(Cc2ccccc2)C1,121% (active)
3,O=C(C[C@@H]1CC[C@@H]2[C@H](COC[C@@H](O)CN2S(=O)(=O)c2cccc(Cl)c2)O1)N1CCOCC1,-7.32%
4,O=C(C[C@@H]1C[C@@H]2c3cc(NC(=O)Nc4ccccc4F)ccc3O[C@@H]2[C@@H](CO)O1)NCCc1ccccc1,-4.6%
5,CC(=O)C1=C(O)C(=O)N(c2ccc(Br)cc2)C1c1ccc([N+](=O)[O-])cc1 (stereo unspecified),4.28%
6,Oc1ccc(-c2onc3ccc(Cl)cc23)cc1,108% (active)
7,CN1c2ccccc2-c2nc3ccccc3n2C1c1ccco1 (stereo unspecified),96.4% (active)
8,CCCS(=O)(=O)N1CCCC(C(=O)NCc2ccco2)C1 (stereo unspecified),-3.35%
9,Cn1c(N)c(C(=O)COC(=O)COc2ccc(Cl)cc2)c(=O)n(C)c1=O,9.73%
10,C[C@@H]1CN([C@@H](C)CO)C(=O)Cc2cc(NC(=O)CCCCCC(=O)Nc3ccccc3N)ccc2O[C@H]1CN(C)C(=O)Nc1ccc(C(F)(F)F)cc1,-13.1%
11,COc1ccc(/C(O)=C2/C(=O)C(=O)N(CCCN(C)C)C2c2ccccc2)cc1OC (stereo unspecified),14.8%
12,CCOc1ccc(-c2nc(C)sc2CC(=O)O)cc1,87.4% (active)
13,O=C(C[C@@H]1C[C@H]2c3cc(NC(=O)Nc4ccccc4)ccc3O[C@H]2[C@@H](CO)O1)NCc1cccnc1,4.89%
14,O=C(Nc1ccccc1F)N1C[C@H]2[C@@H](c3ccccc31)[C@H](CO)N2C(=O)c1ccccn1,45.1%
15,CO[C@H]1CN(C)C(=O)c2ccc(NS(C)(=O)=O)cc2OC[C@@H](C)N(Cc2ccccc2)C[C@@H]1C,7.75%
16,CCOC(=O)c1cc2sccc2n1Cc1ccc(C#N)cc1,29.8%
17,CN1c2ccc(-c3ccccc3)cc2[C@@H]2[C@@H](CCN2C(=O)NC2CCCC2)[C@H]1CO,-5.4%
18,CN1C(=O)c2cc(NC(=O)c3ccc(Cl)cc3)ccc2OC[C@H]2O[C@H](CC(=O)O)CC[C@H]21,-6.44%
19,CCOC(=O)C1CCN(C(=O)COc2cccc3ccccc23)CC1,-0.757%
20,O=C(C1CCCN(S(=O)(=O)c2ccccc2)C1)N1CCN(c2ccc(F)cc2)CC1 (stereo unspecified),-8.18%
21,Cc1nn(C)c(Oc2ccccc2)c1CCNS(=O)(=O)c1ccc(F)cc1,8.55%
22,CCOC(=O)c1ccn(-c2nc(-c3ccco3)cc(C(F)(F)F)n2)n1,122% (active)
23,CCS(=O)(=O)Nc1ccc2c(c1)C(=O)N(C)[C@H]1CC[C@H](CC(=O)NCc3ccccc3F)O[C@H]1CO2,-3.79%
24,O=C(CSc1nnc(-c2ccccc2O)o1)NC1CCCCC1,-6.5%
25,CCC(=O)Nc1ccc2nn(-c3ccc(F)cc3)nc2c1,-5.86%
26,Cc1ccc(S(=O)(=O)Nc2ccc3c(c2)C(=O)N([C@@H](C)CO)C[C@@H](C)[C@H](CN(C)Cc2ccc(C(F)(F)F)cc2)O3)cc1,9.63%

row,SMILES,rescue of ATP level
1,CO[C@@H]1CN(C)C(=O)c2ccc(NC(=O)NC(C)C)cc2OC[C@H](C)N(Cc2ccc(-c3ccccn3)cc2)C[C@H]1C,16.4%
2,C[C@@H]1CN([C@H](C)CO)C(=O)c2cc(C#CC3CC3)cnc2O[C@@H]1CN(C)Cc1cccc(C(=O)O)c1,-0.6%
3,C[C@@H]1CN([C@@H](C)CO)C(=O)Cc2cc(NS(=O)(=O)c3cccs3)ccc2O[C@@H]1CN(C)S(=O)(=O)c1ccc(F)cc1,-10.2%
4,CCC(=O)Nc1ccc2c(c1)C(=O)N(C)C[C@@H](OC)[C@@H](C)CN(Cc1ccccc1F)[C@H](C)CO2,10.8%
5,COc1ccc(S(=O)(=O)Nc2ccc3c(c2)CC(=O)N([C@H](C)CO)C[C@H](C)[C@H](CN(C)Cc2ccc(C(F)(F)F)cc2)O3)cc1,12%
6,CN(C)c1ccc(/C=N/NC(=O)c2ccc(Cn3cc(Br)cn3)o2)cc1,-6.78%
7,C[C@H]1CN([C@@H](C)CO)C(=O)c2cc(-c3cccc(C(=O)N(C)C)c3)cnc2O[C@H]1CN(C)S(=O)(=O)c1ccccc1,-7.9%
8,CO[C@H]1CN(C)C(=O)c2ccc(NS(C)(=O)=O)cc2OC[C@@H](C)N(C(=O)c2ccc3c(c2)OCO3)C[C@@H]1C,-7.88%
9,O=C(Nc1ccccc1)N1C[C@H]2[C@@H](c3ccccc31)[C@H](CO)N2Cc1ccc(F)cc1,3.11%
10,Cc1cc(C(=O)OCC(=O)c2c(N)n(C)c(=O)n(C)c2=O)c(C)o1,148% (active)
11,CCC(=O)Nc1ccccc1N1CCN(S(C)(=O)=O)CC1,5.38%
12,COc1ccc(S(=O)(=O)Nc2ccc3cn[nH]c3c2)cc1[N+](=O)[O-],1.46%
13,C/C=C/c1ccc2c(c1)O[C@H](CN(C)C(=O)C1CCCCC1)[C@@H](C)CN([C@@H](C)CO)S2(=O)=O,2.75%
14,Cc1ccc(S(=O)(=O)Nc2ccc3c(c2)CC(=O)N([C@H](C)CO)C[C@@H](C)[C@H](CN(C)Cc2ccc(C(F)(F)F)cc2)O3)cc1,110% (active)
15,CCn1c(SCCC(C)C)nnc1-c1c[nH]c2ccccc12,-7.75%
16,Clc1ccccc1SCc1nc2ccccc2[nH]1,91.4% (active)
17,CCCNC(=O)N(C)C[C@H]1Oc2cc(C#CC(C)(C)O)ccc2S(=O)(=O)N([C@H](C)CO)C[C@@H]1C,1.69%
18,OCCNc1nc(Nc2ccc(Cl)c(Cl)c2)nc2ccccc12,-27.5%
19,C[C@H](CO)N1C[C@H](C)[C@@H](CN(C)Cc2ccc(Cl)c(Cl)c2)Oc2ccc(NC(=O)Cn3cnnn3)cc2CC1=O,88.7% (active)
20,C=CCNC(=O)c1cc2nc(C3CC3)cc(C(F)F)n2n1,-17.9%
21,CCN(CC)Cc1csc2ccc(Br)cc12,100% (active)
22,Cc1c(Br)cc(C(=O)N2CCCCCC2)c(C)c1C,115% (active)
23,CN1C(=O)c2cc(NS(C)(=O)=O)ccc2OC[C@H]2O[C@H](CC(=O)NCc3ccccc3)CC[C@H]21,-11.2%
24,CCN1C(=O)N[C@@H](c2ccccc2)C(C(=O)OC)=C1C,-1.21%
25,C[C@@H]1CN([C@@H](C)CO)C(=O)c2cccc(NS(=O)(=O)c3cn(C)cn3)c2O[C@@H]1CN(C)Cc1ccc(Cl)c(Cl)c1,-13.1%
